Drawing on PubChem BioAssay (Tox21), this text covers Potency and outcome for eight compounds.

Several values for one entry are separate records, joined by “and”; a condition that tells them apart may be missing. Identical values can stand only once. Values without a mark were called inactive. Results filed as inconclusive are left out. Activity calls are given as the source filed them. Unless noted, the call rests on the fitted dose curve; in most records, active means well fitted curve in the direction sought with a large enough effect in the repeat runs; inconclusive means weak or mixed curves; inactive means no such curve, though single readings can be large; an effect the other way counts as inactive or inconclusive.

The nature of assay [1]: qHTS assay for small molecule agonists of the p53 signaling pathway (AID 651631; calls by dose curve; further: nearly all actives have a fitted effect of over 15% in size; further: potency means the concentration at half of the fitted maximal effect). In a few lines:
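HCT-116 cells carrying a stable p53 response element–beta-lactamase reporter were plated, rested 5 h at 37 °C, then exposed to compound in DMSO for 16 h at 37 °C; reporter activity was read as FRET substrate fluorescence after 2 h at room temperature.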
In general terms: In qHTS, concentration-response curves come from the screen itself.

Assay [2] is described as follows: qHTS assay for small molecule agonists of the p53 signaling pathway - cell viability (AID 651633; calls by dose curve; further: series mostly up to about 83 µM; nearly all actives have a fitted effect of over 30% in size). The method in brief:
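p53RE-bla cells were treated with compound for 16 hours at 37 C. Cytotoxicity was then measured as CellTiter-Glo luminescence after 30 min at room temperature.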

Assay [3] can be described thus: qHTS assay for small molecules that induce genotoxicity in human embryonic kidney cells expressing luciferase-tagged ATAD5 - cell viability (AID 651634; calls by dose curve; further: nearly all actives have a fitted effect of over 25% in size; further: potency means the concentration at half of the fitted maximal effect). In a few lines: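 HEK293T ATAD5-luc cells, 2,000/well; compound 15.5 hr, 37C/5% CO2; CellTiter-Fluor 30 min, 37C; fluorescence read.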
Assay [4] in a line: qHTS assay for small molecule disruptors of the mitochondrial membrane potential - cell viability (AID 720634; calls by dose curve;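 further: human HepG2 liver cancer cells; series mostly up to about 83 µM; nearly all actives have a fitted effect of over 20% in size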). The method in brief: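 Luminescence from CellTiter-Glo (ATP content) gave viability in HepG2 cells, read in the same wells as the MMP dye assay after 1 hr compound exposure at 37 C.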
Assay [5] in a line: qHTS assay to test for compound auto fluorescence at 590 nm (red) in HepG2 cells (AID 720674). The method in brief: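 Fluorescence at 590 nm emission following 540 nm excitation was recorded from HepG2 wells one hour after compound transfer, with DMSO-only wells as vehicle and Rose Bengal sodium equivalency as the scale.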
A short description of assay [6]: qHTS assay to test for compound auto fluorescence at 535 nm (green) in HepG2 cells (AID 720675).
Assay [7] can be described thus: qHTS assay to test for compound auto fluorescence at 460 nm (blue) in HEK293 cells (AID 720678). The method in brief:
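Blue read-out at excitation 405 nm and emission 460 nm follows overnight compound exposure of HEK293 cells at 37C in 5% CO2. Activity is given as auto fluorescence equivalency to triamterene.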

Assay [8] can be described thus: qHTS assay to test for compound auto fluorescence at 590 nm (red) in HEK293 cells (AID 720679). The method in brief: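 Red channel, Ex/Em 540/590nm; signal expressed as equivalency to Rose Bengal sodium. HEK293, 2,000 cells/well, 10% dialyzed FBS; 23 nL compound pinned after 4-5 hr attachment; overnight 37C/5% CO2 before reading.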
Assay [9] is described as follows: qHTS assay to test for compound auto fluorescence at 535 nm (green) in HEK293 cells (AID 720680).
Assay [10] can be described thus: qHTS assay to test for compound auto fluorescence at 460 nm (blue) in HEK293 cell free culture (AID 720681). The method in brief:
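Compounds were added to cell-free DMEM with 10% FBS and fluorescence read directly. The blue channel used 405 nm excitation and 460 nm emission, with triamterene as the reference fluorophore.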

The nature of assay [11]: qHTS assay to test for compound auto fluorescence at 535 nm (green) in HEK293 cell free culture (AID 720682). The method in brief: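 Read-out: 485/535 nm fluorescence intensity, calibrated against fluorescein. Medium only (DMEM + 10% FBS, no cells); test compound or DMSO vehicle added by pintool before plate reading.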
Assay [12] is described as follows: qHTS assay to test for compound auto fluorescence at 590 nm (red) in HEK293 cell free culture (AID 720683). The method in brief: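 Cell-free wells of DMEM with 10% FBS received compound, and intrinsic fluorescence was read at excitation/emission 540/590 nm. Values expressed as equivalence to Rose Bengal sodium.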
Assay [13] can be described thus: qHTS assay to test for compound auto fluorescence at 590 nm (red) in HepG2 cell free culture (AID 720684). In a few lines:
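Auto fluorescence equivalency versus Rose Bengal sodium, red channel Ex/Em 540/590 nm; compounds in cell-free MEM/10% FBS; DMSO vehicle control.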

A short description of assay [14]: qHTS assay to test for compound auto fluorescence at 460 nm (blue) in HepG2 cell free culture (AID 720685). In a few lines:
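Cell-free plates of MEM plus 10% FBS received 23 nL compound or DMSO vehicle; blue-channel (405/460 nm) intensity scored against triamterene as reference fluorophore.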

Assay [15] is described as follows: qHTS assay to test for compound auto fluorescence at 535 nm (green) in HepG2 cell free culture (AID 720686).
Assay [16] is described as follows: qHTS assay to test for compound auto fluorescence at 460 nm (blue) in HepG2 cells (AID 720687). The method in brief: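 HepG2 cells in MEM with 10% FBS, attached overnight at 37 C, were exposed to compound or DMSO for 1 hr at 37 C, 5% CO2. Blue fluorescence was read at 405/460 nm, with triamterene as reference fluorophore.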
In assay [17] the target is Glucocorticoid receptor (Homo sapiens) (UniProt P04150). The assay is described as follows: qHTS assay to identify small molecule agonists of the glucocorticoid receptor (GR) signaling pathway (AID 720691; active means well fitted activation curve with a large enough effect in the signal ratio in the repeat runs, not every such curve was filed as active; the % refers to the signal ratio). In a few lines:
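HeLa GR-bla reporter line; cells pre-incubated 4 h, compound in DMSO 18 h at 37 C; LiveBLAzer B/G FRET substrate 2 h RT; fluorescence intensity read-out.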

For assay [18] the target is unchanged. Put plainly: qHTS assay to identify small molecule antagonists of the glucocorticoid receptor (GR) signaling pathway (AID 720692; active means well fitted inhibition curve with a large enough effect in the signal ratio in the repeat runs, not every such curve was filed as active; the % refers to the signal ratio; further: potency means the concentration at half of the fitted maximal effect). The method in brief:
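Read-out: beta-lactamase FRET substrate fluorescence, 2 h at room temperature, in HeLa cells stably carrying a GRE-driven bla reporter. Compounds were co-incubated with 5 nM dexamethasone agonist (final) for 18 h at 37 C.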

Assay [19] can be described thus: qHTS assay for small molecule disruptors of the mitochondrial membrane potential (AID 720635). Further: potency means the concentration at half of the fitted maximal effect. The method in brief: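 HepG2 cells exposed to compound 1 hr at 37C, then Mito-MPS dye 30 min. Ratio read of aggregate (540/590 nm) versus monomer (490/535 nm) fluorescence.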

Glucocorticoid receptor (Homo sapiens), sequence (P04150 whole entry, looked up): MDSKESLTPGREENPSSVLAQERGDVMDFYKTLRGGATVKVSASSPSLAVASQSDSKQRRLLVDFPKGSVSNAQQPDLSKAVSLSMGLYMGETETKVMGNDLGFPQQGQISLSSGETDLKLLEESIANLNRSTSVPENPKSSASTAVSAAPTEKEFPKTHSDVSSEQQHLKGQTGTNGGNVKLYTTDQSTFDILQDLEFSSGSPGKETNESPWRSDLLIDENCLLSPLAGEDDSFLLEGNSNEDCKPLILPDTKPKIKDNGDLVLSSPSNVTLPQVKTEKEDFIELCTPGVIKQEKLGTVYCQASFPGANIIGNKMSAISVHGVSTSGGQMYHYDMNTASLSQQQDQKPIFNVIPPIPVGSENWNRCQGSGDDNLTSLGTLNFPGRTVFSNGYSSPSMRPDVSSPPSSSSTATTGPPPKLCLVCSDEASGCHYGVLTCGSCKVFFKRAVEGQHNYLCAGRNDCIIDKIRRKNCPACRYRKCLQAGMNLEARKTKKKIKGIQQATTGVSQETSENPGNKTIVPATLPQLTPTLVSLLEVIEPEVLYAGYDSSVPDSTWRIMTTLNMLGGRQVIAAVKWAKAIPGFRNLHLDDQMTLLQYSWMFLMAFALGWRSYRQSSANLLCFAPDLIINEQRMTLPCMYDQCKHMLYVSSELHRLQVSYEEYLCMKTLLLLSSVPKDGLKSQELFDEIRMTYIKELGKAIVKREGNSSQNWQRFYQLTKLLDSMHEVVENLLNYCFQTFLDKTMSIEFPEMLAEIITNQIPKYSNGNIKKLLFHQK

Take `N#CC(C#N)=C(C#N)C#N`: the Potency entry in assay [1], in [2], in assay [3], in assay [4], in assay [17] and in assay [18] was “inactive” each time. Moreover, the result in [5], in assay [6], in assay [7], in assay [8], in assay [9] and in assay [10] was inactive. In addition, the outcome in assay [11], in assay [12], in [13], in assay [14], in assay [15] and in [16] was inactive.

Take `CCCCCl`: the Potency entry in assay [1], in assay [2], in [3], in [4], in assay [17] and in assay [18] was “inactive” in each case. Besides, the call in assay [5], in assay [6], in assay [7], in assay [8], in assay [9] and in [10] was inactive. Moreover, the outcome in assay [11], in assay [12], in [13], in [14], in assay [15] and in [16] was inactive.

As to `O=C(CCl)CCl`, the Potency was 24.3 µM (active) in [1]; 63.4 µM (active) and 54.5 µM (active) in assay [3]; 43.6 µM (active) in assay [18]. For the same compound, the Potency result in assay [2] and in assay [17] was “inactive” in each case. Moreover, the compound was called inactive in [5], in assay [6], in assay [7], in assay [8], in assay [9] and in [10]. For the same compound, the compound was called inactive in assay [11], in assay [12], in assay [13], in assay [14], in assay [15] and in [16].

Regarding `C=CCc1ccccc1O`, the Potency entry in assay [1], in assay [3], in assay [4], in assay [17] and in [18] was “inactive” in each case. The compound was called inactive in assay [5], in [6], in assay [8], in assay [9], in [10] and in assay [11]. The compound was called inactive in assay [12], in assay [13], in [14], in assay [15] and in [16].

Take `NC(=S)c1c(Cl)cccc1Cl`: the Potency entry in assay [1], in [2], in assay [4], in [19], in assay [17] and in assay [18] was “inactive” in each case. In addition, the compound was called inactive in [5], in [6], in assay [7], in [8], in assay [9] and in [10]. In addition, the compound was classed as inactive in [11], in assay [12], in [13], in assay [14], in assay [15] and in assay [16].

In the case of `C[C@H]1O[C@H](OC2[C@@H](O)[C@@H](O)C(O)[C@H](O)[C@H]2O)[C@@H](N)C[C@@H]1N=C(N)C(=O)O` (some centres undefined), the Potency result in assay [1], in assay [3], in assay [4], in assay [19], in assay [17] and in [18] was “inactive” each time. For the same compound, the outcome in [5], in assay [6], in assay [7], in assay [8], in assay [9] and in assay [11] was inactive. In addition, the compound was classed as inactive in assay [12], in assay [13], in assay [14], in assay [15] and in [16].

For `Clc1ccc(Cl)c(Cl)c1`, the Potency entry in assay [1], in assay [2], in [3], in assay [4] and in assay [19] was “inactive” each time. For the same compound, the compound was classed as inactive in assay [5], in assay [6], in assay [8], in [9], in [10] and in assay [11]. The compound was called inactive in assay [12], in assay [13], in assay [14], in assay [15] and in assay [16].

Turning to `c1ccc2c(c1)-c1cccc3cccc-2c13`, the Potency result in assay [1] and in assay [3] was “inactive” each time. For the same compound, the Potency in assay [19] was 61.7 µM (active) and 61.1 µM (active). The call in [5], in assay [6], in assay [7], in assay [8], in assay [9] and in assay [11] was inactive. In addition, the compound was classed as inactive in [12], in assay [13], in assay [14], in assay [15] and in [16].
